Screens: PubChem, National Center for Advancing Translational Sciences (NCATS)
An excerpt weighted towards active compounds, which were near 5.3% of everything screened.
HP1b chromo inh: blocks HP1-beta chromodomain binding to methylated histone tails. AID 540317. hit rate 0.56% among 390,000. Potency, µM (titrated, usually from 114 µM), for the others: at the highest dose activity change, negative = inhibition, usual class: inhibitors. AlphaScreen HP1-beta / biotin-H3K9me3 peptide binding; also: potency is read from the fitted curve at half-maximal effect; nearly all actives have a fitted effect of over 70% in size
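AlphaScreen: HP1-beta (50 nM) preformed 30 min with biotin-H3(1-18)K9me3 peptide (50 nM) in PBS pH 7.4, 0.01% Tween-20. Compound added for 30 min at RT, then streptavidin donor/nickel chelate acceptor beads (10 ug/mL) for 30 min.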
JMJD2A Tudor: blocks the human JMJD2A Tudor domain | Potency, µM (titrated, usually from 114 µM), for inactives: at the top dose activity change, negative = inhibition, usual class: inhibitors | O75164 | AlphaScreen JMJD2A-Tudor / H3K4me3 peptide binding | hit rate 4.4% among 390,000; also: potency is read from the fitted curve at half-maximal effect; % is scaled to controls: 0 for no effect and ±100 for the full control effect; nearly all actives have a fitted effect of over 50% in size
Six1-Eya2 blk: inhibitors of human Six1/Eya2 interaction | Q15475+O00167 | AlphaScreen GST-Six1/His-Eya2 binding, biochemical; hits give low values | activity change, % (concentration not given with the values) | hit rate 0.56% among 360,000 | AID 651725; in the data active = activity change below about -65%; inconclusive = mostly about -30% to -63%; also: % is scaled to controls: 0 for no effect and ±100 for the full control effect
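Homogeneous AlphaScreen proximity assay pairing GST-Six1 with His-tagged Eya2 (added as 5X mix: 250 nM and 500 nM) in 50 mM Tris pH 8.0, 300 mM NaCl, 1 mM TCEP. Glutathione donor and nickel acceptor beads; 1 h, 37 °C, dark.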
CtBP-E1A inh: inhibitors of CtBP/E1A interaction; AlphaScreen GST-E1A/His-CtBP binding, 1536-well; hits give low values; activity change, % (test concentration not listed); hit rate 0.49% among 340,000; in the data active = activity change below about -65%; inconclusive = mostly about -30% to -63%; also: % is scaled to controls: 0 for no effect and ±100 for the full control effect
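Steps: dispense buffer (Tris pH 8.0, NaCl 300 mM, TCEP 1 mM, BSA, Tween 20); add 5X protein mix (GST-E1A, His-CtBP, 125 nM each); pin 23 nL compound; 2 h at 37 °C, dark; add 5X beads (50 ug/mL); 1 h; read.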
TDP1 inh: blocks human tyrosyl-DNA phosphodiesterase 1 | Q9NUW8 | recombinant TDP1, AlphaScreen DNA substrate cleavage | Potency, µM (titrated, usually from 130 µM), for the others: at the top dose activity change, negative = inhibition, usual class: inhibitors | hit rate 0.28% among 350,000; also: potency is read from the fitted curve at half-maximal effect; % is scaled to controls: 0 for no effect and ±100 for the full control effect; nearly all actives have a fitted effect of over 40% in size
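Recombinant E. coli-expressed Tdp1 (1 nM) preincubated with compound 15 min at RT, then 5'-biotin/3'-phosphotyrosine-FITC DNA substrate (15 nM) added for 5 min. AlphaScreen beads (10 ug/ml) added, 10 min RT; tyrosine-FITC cleavage read as signal loss.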
BAZ2B block: inhibitors of human BAZ2B bromodomain. Q9UIF8. AlphaScreen BAZ2B-H3K14Ac peptide displacement. Potency, µM (titrated, usually from 114 µM), for the others: top-dose activity change, negative = inhibition, most hits filed as inhibitors. hit rate 4.4% among 360,000. AID 504333; also: potency is read from the fitted curve at half-maximal effect; % is scaled to controls: 0 for no effect and ±100 for the full control effect; nearly all actives have a fitted effect of over 60% in size
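In this displacement format the biotinylated H3(5-23) peptide acetylated at Lys14 serves as ligand at 50 nM, with BAZ2B at 50 nM in PBS pH 7.4 containing 0.01% Tween-20. Donor and acceptor beads are 10 ug/mL final.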
Numbers without * were called inactive; ? = inconclusive; · = not tested or not shown; [ ] = dose if it differs, or a comment. Unless noted, calls follow the shape of the dose curve; as a rule, active = well fitted inhibition curve with a large enough effect; inconclusive = small, poorly fitted or top-dose-only effect; inactive = no such curve, though single readings can be large or run the other way.

SMILES	HP1b chromo inh	JMJD2A Tudor	Six1-Eya2 blk	CtBP-E1A inh	TDP1 inh	BAZ2B block
CCn1c(C(=O)OC)cc2c1ccn2-c1ccc(F)cc1	?	3.2µM*	-22	-27	9%	13µM*
CSc1ccccc1C(=O)Nc1ncn[nH]1	44%	79µM*	-13	·	5%	?
O=[N+]([O-])c1ccc(N/N=C/c2sc(N3CCOCC3)nc2-c2ccccc2)c(S(=O)(=O)Nc2ccc(Cl)cc2)c1	?	?	-3	2	11%	11µM*
CCn1c(-c2cccc(S(=O)(=O)N3CCCC3)c2)n[nH]c1=S	18%	6.3µM*	5	·	-4%	-24%
Cc1cc(OC(C)C(=O)N2CCN(CCc3ccccn3)CC2)ccc1Cl (stereo not drawn)	45%	-16%	·	·	-2%	-12%
CC(=O)Nc1ccc(SCCN2CCN(C)CCC2=O)cc1	34%	-14%	·	·	1%	·
Cc1ccc(CCNC(=O)CCn2nc(-c3ccc(C)cc3)ccc2=O)cc1	49%	-14%	·	·	3%	28%
Oc1cc2c(cc1C(c1ccc(Cl)c(Cl)c1)N1CCCC1)OCO2 (stereo not drawn)	20µM*	10µM*	-24	-23	-6%	35µM*
Cc1ccc2nc(-c3cccc(SC4CCCCC4)c3)c(NC3CCCCC3)n2c1	12%	-29%	11	0	3%	·
Cc1cc(C)c2c(=O)[nH]c(SCc3ccc([N+](=O)[O-])cc3)nc2n1	28%	-10%	-26	-2	·	-1%
CC(C)C[C@@H](CN)NC(=O)c1nc[nH]c1C(=O)N[C@@H](C)C(=O)CNC[C@H](CC(C)C)NC(=O)c1nc[nH]c1C(=O)N[C@@H](CC(=O)O)C(=O)O	88%	79µM*	-14	-13	·	·
COC(=O)c1ccccc1NC(=O)CNCCc1ccc(OC)c(OC)c1	-34%	25µM*	4	1	·	20µM*
O=C(Cn1c(=O)nc(-c2ccccc2)c2ccccc21)Nc1ccc(Cl)c(C(F)(F)F)c1	33%	7%	·	·	11%	2%
CCOc1ccccc1C(=O)N/N=C/c1ccoc1	14%	-25%	2	0	50µM*	?
ClCC1NCC(c2ccccc2Cl)c2c1[nH]c1ccccc21 (stereo not drawn)	10%	?	-18	0	10%	45µM*
O=[N+]([O-])c1ccc(/C=N/n2c(-c3ccccc3)n[nH]c2=S)cc1	8%	40µM*	-18	0	·	-38%
C[C@]12CC[C@@H]3c4ccc(O)cc4CC[C@H]3[C@@H]1CC[C@H]2O	·	·	·	·	2%	·
Cc1nn(-c2ccc(Cl)cc2)c2[nH]c(CCl)cc(=O)c12	9%	79µM*	-4	3	-14%	-31%
COc1ccc(NC(=O)c2c(NCc3ccc(N(C)C)cc3)sc3c2CCC3)cc1	?	56µM*	·	·	5%	32µM*
CCOc1ccc(S(=O)(=O)NCCSCc2ccco2)cc1	1%	-29%	-19	-7	0%	?
C#CCOCCOCCOCCNc1nc(N2CCN(C(=O)CCCCCCCCCCNC(=O)[C@H](CCCCN)n3cc(CCO)nn3)CC2)nc(N2CCN(C(=O)CCCCCCCCCCNC(=O)[C@H](CCCN=C(N)N)n3cc(C[C@@H](C)CC)nn3)CC2)n1	?	45µM*	-10	-11	9%	50µM*
COc1cc(Cl)c(C)cc1NC(=O)Cn1cc(S(=O)(=O)N2CCC(C)CC2)c2ccccc2c1=O	11%	-16%	·	·	0%	-16%
O=C(N/N=C/c1cccc2ccccc12)c1cc(C2CC2)[nH]n1	36%	-13%	-2	·	1%	-20%[57.1 µM]
COc1ccc(/C(C)=N/NC(=O)c2cccc(S(=O)(=O)N3CCCC3)c2)c(O)c1	-3%	?	?	?	·	2.8µM*
CCN1CCN(CCOc2ccc(Br)cc2C)CC1	?	18µM*	-2	4	·	22µM*
COc1ccc(C2c3c(n(Cc4ccccc4)cnc3=N)Oc3ccc4ccccc4c32)cc1OC (stereo not drawn)	·	?	·	·	5%	·
Cc1ccccc1C(=O)N/N=C/c1ccc([N+](=O)[O-])s1	52%	-17%	8	44	4%	-4%
